# The list is not random: actives were taken first. Their share in the collection is about 4.6%.
# Tau fluor cs = Counterscreen qHTS for Inhibitors of Tau Fibril Formation, Fluorescence Polarization. tau K18 P301L Alexa594 fluorescence, heparin fibrillization. Potency, µM (series often up to 57.7 µM). 0.93% of 280,000 active; note: nearly all actives have a fitted effect of over 55% in size
#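 Human K18 P301L tau (15 uM unlabeled plus 0.24 uM Alexa 594-labeled, final) in 100 mM sodium acetate pH 7 was mixed with compound and 20 uM heparin and incubated 6 hr at 37 C.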
# TexasRed fluor = Total Fluorescence Counterscreen for Inhibitors of the Interaction of Thyroid Hormone Receptor and Steroid Receptor Coregulator 2 | Potency, µM (doses to about 106 µM) | TRb/SRC2 Texas Red total fluorescence interference | 0.29% of 280,000 active; active = well fitted curve in either direction with a large enough effect; inconclusive = small, poorly fitted or top-dose-only effect
#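 Flags fluorescent or light-absorbing compounds by total fluorescence, S + 2P, at 555 nm excitation and 632 nm emission. Mixture: 20 nM Texas Red SRC2 peptide, 0.6 uM human TRb LBD, 1 uM T3, 5% DMSO; compound exposure 5 h at ambient temperature.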
# TRb SRC2 PPI = qHTS for Inhibitors of the Interaction of Thyroid Hormone Receptor and Steroid Receptor Coregulator 2 | AID 1469, 2008 | Potency, µM (top dose mostly 106 µM), hits mostly inhibitors | 0.065% of 280,000 active | TRbeta-SRC2 peptide binding, fluorescence polarization; receptor liganded with 1 µM T3; note: nearly all actives have a fitted effect of over 50% in size
# Target sequence (P10828 whole entry, looked up): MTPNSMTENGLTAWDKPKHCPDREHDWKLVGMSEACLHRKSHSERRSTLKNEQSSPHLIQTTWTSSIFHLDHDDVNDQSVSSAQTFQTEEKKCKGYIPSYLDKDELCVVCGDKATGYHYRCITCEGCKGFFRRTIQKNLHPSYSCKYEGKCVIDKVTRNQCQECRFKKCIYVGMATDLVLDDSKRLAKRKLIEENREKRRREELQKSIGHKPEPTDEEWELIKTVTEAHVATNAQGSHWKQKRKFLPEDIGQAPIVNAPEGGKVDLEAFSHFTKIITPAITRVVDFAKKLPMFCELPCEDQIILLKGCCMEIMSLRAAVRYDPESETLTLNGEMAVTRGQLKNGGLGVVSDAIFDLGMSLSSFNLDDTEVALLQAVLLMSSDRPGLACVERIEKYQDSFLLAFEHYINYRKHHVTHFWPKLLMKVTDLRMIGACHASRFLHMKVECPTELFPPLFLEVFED
#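 Binding of a 20-amino-acid Texas Red SRC2 peptide (20 nM) to TRb ligand-binding domain (0.6 uM) with agonist T3 at 1 uM was followed by fluorescence polarization after a 5 hr room-temperature incubation.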
# Tau FP inhib = qHTS for Inhibitors of Tau Fibril Formation, Fluorescence Polarization; 0.39% of 280,000 active; K18 P301L tau heparin fibrillization, Alexa594 FP, 6 h; Potency, µM (highest dose often 57.7 µM), usual class: inhibitors; AID 1468, 2008; Microtubule-associated protein tau (Homo sapiens), P10636; note: nearly all actives have a fitted effect of over 55% in size
# Target sequence (P10636 561-689 P618L limits assumed): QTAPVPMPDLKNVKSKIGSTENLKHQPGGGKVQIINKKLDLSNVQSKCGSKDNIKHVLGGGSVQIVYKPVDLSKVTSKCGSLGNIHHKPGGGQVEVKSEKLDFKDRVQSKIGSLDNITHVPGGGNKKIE
#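 Human tau K18 […] P301L fragment, 15 uM unlabeled plus 0.24 uM Alexa 594-labeled tau (final), with compound and 20 uM heparin in 100 mM sodium acetate pH 7; 6 hr at 37 C, then Alexa 594 FP read.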
# PNC assembly inh = High Content Assay for Compounds that inhibit the Assembly of the Perinucleolar Compartment; AID 2417, 2010; activity change (PNC), negative = inhibition, % at 10 µM; PC3M PTB-GFP, PNC prevalence imaging, 16 h; hits give low values; 3.1% of 140,000 active;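 active = readout at or below -70, meaning at least 70% loss of cells showing the perinucleolar compartment, a nuclear body marking cancer cells; inconclusive = readout between -30 and a set limit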
#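 PC3M cells stably expressing PTB-GFP, 750–1000 cells/well, treated 16 h at 37 °C with compound (23 nl of library stock), in duplicate. After paraformaldehyde fixation and Hoechst stain, imaged at 20x; PNC prevalence scored by image analysis.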
# Tau fibril ThT = qHTS for Inhibitors of Tau Fibril Formation, Thioflavin T Binding | recombinant tau K18 P301L (four-repeat tau fragment), heparin-induced fibrillization, ThT fluorescence | Potency, µM (highest dose often 57.4 µM), usual class: inhibitors | 2.1% of 270,000 active; note: nearly all actives have a fitted effect of over 55% in size
#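 Heparin-induced fibrillization of the P301L-mutant K18 repeat-domain fragment of human tau was followed by ThT binding in quantitative high-throughput format.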
# Numbers stand for hits; . = inactive; ? = inconclusive; / = not tested or not shown; [ ] = another dose, or the depositor's remark. Unless noted, calls come from the whole dose curve; as a rule, active = well fitted curve in the direction sought with a large enough effect; inconclusive = small, poorly fitted or top-dose-only effect, or another doubt; inactive = no such curve, though single readings can be large; an effect the other way counts as inactive or inconclusive.
SMILES,Tau fluor cs,TexasRed fluor,TRb SRC2 PPI,Tau FP inhib,PNC assembly inh,Tau fibril ThT
COC(=O)c1cc(NC(=O)[C@H](CCS(C)(=O)=O)N2Cc3ccccc3C2=O)cc(C(=O)OC)c1,.,?,.,.,/,.
CC(C)CNC(=O)c1ccc(NC(=O)c2ccccc2[N+](=O)[O-])cc1,.,.,.,?,-84,.
[O-]/[N+](=C/c1ccc(F)cc1)c1ccc(Cl)cc1,.,.,.,?,.,32µM
COc1ccc(CCNC(=O)CN(c2ccc(OC)c(OC)c2)S(C)(=O)=O)cc1,.,.,.,.,-139,.
Nc1nnn(Cc2ccccc2)n1,.,.,.,.,-100,.
CCn1c2ccccc2c2cc(N)ccc21,?,.,.,.,.,?
CS(=O)(=O)c1ccc2nc(NC3(C(F)(F)F)N=C4SCCN4C3=O)sc2c1 (stereo not given),.,.,.,.,-105.8,.
S=C(N=Nc1ccccc1)NNc1ccccc1,20µM[quencher],.,.,?,.,25.1µM
COc1ccc(-n2cc(C(=O)OCc3ccc(F)c(F)c3)c3ccccc3c2=O)cc1,.,0.079µM[quencher],.,.,/,.
NC1=CC(=O)c2cccc3cccc1c23,?,.,.,?,.,11µM
COc1ccc(CNC(=O)CCc2c(C)c3cc4c(C)coc4c(C)c3oc2=O)cc1OC,.,.,.,.,/,.
CN(Cc1cn(-c2ccccc2)nc1-c1ccc(F)cc1)C(=O)CCC(=O)O,.,.,.,.,.,.
COc1ccc(C2C(C#N)=C(N)Oc3cc(O)ccc32)cc1OC (stereo not given),.,.,.,.,.,.
COCCCNC(=O)CSc1nc(-c2ccccc2)[nH]c1-c1ccc(C)cc1,?,.,.,.,/,.
Cc1ccnc(SCc2cc(=O)c(OC(=O)c3ccc(Br)o3)co2)n1,.,.,.,.,-83,?
CC(C)(C=O)C1=CC(=O)c2ccccc2C1=O,?,?,.,?,.,8.9µM
Cc1ccccc1SCc1noc(C(=O)NC(C)C)c1C(=O)O,.,.,.,.,-91,.
COc1ccc(/C=C(\C#N)c2nc3ccccc3n2C)c(OC)c1,?,.,.,.,/,14µM
O=C1C2C3C=CC(C4CC34)C2C(=O)N1/N=C/c1ccc(-c2ccc(F)cc2[N+](=O)[O-])o1 (stereo not given),?,.,.,?,?,?
Cc1cccc2cc3c(N)c(C#N)sc3nc12,?,.,.,?,?,13µM
CS(=O)(=O)Nc1ccc(C(=O)N2CCN(c3ccccc3F)CC2)cc1,.,.,.,.,.,.
CCCCCSc1nc2c(c(=O)[nH]c(=O)n2C)n1C(C)C,.,.,.,.,-119,.
O=C1CC(c2ccccc2)Sc2nc3ccccc3n21 (stereo not given),.,.,.,.,/,.
CC[C@@H]1C(c2ccccc2)=NN(c2ccc(Br)cc2)[C@H]1C(=O)N1CCOC1=O,7.9µM[quencher],.,.,.,/,?
CCn1c(SCC(=O)Nc2ccc(C)cc2)nc2nc3c(cc2c1=O)COC(C)(C)C3,.,.,.,.,/,?
SMILES,Tau fluor cs,TexasRed fluor,TRb SRC2 PPI,Tau FP inhib,PNC assembly inh,Tau fibril ThT
N#C/C(=C(/O)c1ccc([N+](=O)[O-])o1)c1nc2ccccc2[nH]1,?,.,.,.,/,7.08µM
CCOC(=O)N1CCc2c(sc3c2C(=O)NC(c2cc(OC)c(OC)c(OC)c2)N3)C1 (stereo not given),.,.,.,.,/,16µM
O=c1cc(-c2ccc(O)c(O)c2)oc2ccccc12,?,.,.,?,/,18µM
CCOc1ccc(/C=C/C(=O)c2ccccc2)cc1,.,.,.,.,/,?
CCCn1c(NCc2ccc3c(c2)OCO3)nc2ccccc21,.,.,.,.,.,.
O=C(c1cc2nc(-c3ccco3)cc(C(F)(F)F)n2n1)N1CCN(c2ccc(F)cc2)CC1,.,.,.,.,.,?
COc1cccc(Nc2nc(-c3cccs3)nc3ccccc23)c1,?,.,.,25µM,.,.
CC(=O)c1ccc(NC(=S)NC(=O)c2c(Cl)c(C)nn2C)cc1,.,.,.,.,-109,.
CC1CCc2c(sc3ncnc(NCCCOC(C)C)c23)C1 (stereo not given),.,.,.,.,?,?
CC(/C=C(\NC(=O)c1ccccc1)C(=O)N=Nc1c(O)[nH]c2ccc(C)cc12)=C\c1ccccc1,?,.,.,.,.,20µM
Cc1cccn2c(CN[C@H]3CCCCNC3=O)c(C(=O)N3CCOCC3)nc12,.,.,.,.,/,.
CCOC(=O)CSc1nc(Nc2ccc3c(c2)OCO3)c2ccccc2n1,12.6µM[quencher],.,.,.,?,?
NC(=O)c1csc(-c2ccncc2)n1,.,.,.,.,?,.
N#Cc1cc(O)c(-n2nnc3ccccc32)cc1C#N,.,.,.,.,/,.
Cc1ccc(S(=O)(=O)C(C#N)c2nc3ccccc3nc2N2CC(C)OC(C)C2)cc1C (stereo not given),.,.,.,.,-139,?
CCOc1ccc(N/C=C/C(=O)c2ccccc2)c([N+](=O)[O-])c1,?,.,.,.,.,1.4µM
N#CC1=C(N)NC(SCC(=O)O)=C(C#N)C12CCCC2,.,.,.,.,.,?
O=C(c1ccco1)N1CCN(CC(O)Cn2c3ccccc3c3ccccc32)CC1 (stereo not given),.,.,.,.,-87.3,?
CCOC(=O)c1cc(-c2ccccc2)n(CCCC(=O)Nc2ccc(C(C)C)cc2)c1C,.,.,.,.,/,.
CC(=O)c1ccc(OC(=O)CCc2nc3ccccc3s2)cc1,.,.,.,?,/,16µM
Nc1c(N2CCCC2)cc(Cl)c2nonc12,.,.,?,?,.,2.8µM
OC(CN1CCOCC1)CN1CCOCC1,.,.,.,.,.,.
O=C1CC(/C=C/c2ccccn2)=Nc2ccccc2N1,.,.,.,.,/,?
Cc1ccc(OCc2nnc(SCC(=O)CC(=O)Nc3ccccc3)o2)cc1,?,.,.,.,.,.

# Bioassay records: PubChem BioAssay, National Center for Advancing Translational Sciences (NCATS)
